MEX-5 binding: MEX-5 zinc finger RNA-binding disruptors – biochemical, C. elegans, fluorescence polarization, MLPCN library, primary screen; 0.38% of 300,000 active; activity score (negative = inhibition of binding), % at 10 µM; AID 1832, 2009; MEX-5/FITC-TCR2 RNA binding; stronger effect = lower value; Zinc finger protein mex-5 (Caenorhabditis elegans), Q9XUB2;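 active means inhibition past about -25% in most replicates, and total fluorescence under double the plate's negative control median, limit read from the data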;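 further: 0% = DMSO and -100% = 5 µM competing unlabeled TCR2 RNA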
Target sequence (Q9XUB2 whole entry, looked up): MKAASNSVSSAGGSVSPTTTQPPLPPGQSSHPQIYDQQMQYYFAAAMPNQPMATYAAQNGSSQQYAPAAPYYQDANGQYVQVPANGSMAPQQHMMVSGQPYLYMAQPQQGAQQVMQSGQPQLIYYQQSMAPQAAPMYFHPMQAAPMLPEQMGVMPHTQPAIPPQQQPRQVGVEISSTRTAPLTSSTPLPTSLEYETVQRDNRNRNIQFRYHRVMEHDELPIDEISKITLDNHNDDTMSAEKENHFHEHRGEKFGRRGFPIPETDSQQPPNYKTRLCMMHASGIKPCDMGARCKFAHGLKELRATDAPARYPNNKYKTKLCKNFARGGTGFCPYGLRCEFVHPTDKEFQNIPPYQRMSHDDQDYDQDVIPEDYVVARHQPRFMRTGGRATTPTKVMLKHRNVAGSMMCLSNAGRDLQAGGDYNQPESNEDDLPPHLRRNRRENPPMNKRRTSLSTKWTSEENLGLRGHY
EBV gp42 block: Epstein-Barr virus gp42 inhibitors, primary screen, biochemical, uHTS, fluorescence polarization. Glycoprotein 42 (Epstein-Barr virus (strain AG876)), Q1HVG2. Fluorescence polarization binding assay, mP read-out. inhibition, % (tested at 21.74 µM). 0.42% of 220,000 active; in the data active means inhibition above about 50%
Bcl-xL primary: inhibitors of human Bcl-xL, primary screen, biochemical, fluorescence polarization, HTS | GST-Bcl-xL / FITC-Bim BH3 peptide fluorescence polarization | inhibition, % at 10.9 µM | 0.7% of 320,000 active | AID 2129, 2009;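 active means inhibition above the mean of all tested compounds plus 3 SD, cutoff set per campaign, cut at about 30% in these data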;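 further: 0% = DMSO wells and 100% = unlabeled Bim-BH3 peptide competitor; inhibitors lower millipolarization by displacing the labeled peptide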
MCL1 BIM primary: inhibitors of MCL1 binding to BIM-BH3, primary screen, biochemical, fluorescence polarization; GST-MCL1 / FITC-Bim-BH3 fluorescence polarization; Induced myeloid leukemia cell differentiation protein Mcl-1 (Homo sapiens), Q07820; inhibition, % at 10.9 µM; AID 2057, 2009; 0.68% of 320,000 active;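 active means inhibition above the mean inhibition of all tested compounds plus 3 SD, set per campaign, cut at about 40% in these data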;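 further: 0% = DMSO wells and 100% = unlabeled Bim-BH3 peptide control; higher means more loss of mP so more displacement of Bim peptide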
GLD-1 RNA inh: GLD-1/TGE RNA complex disruptors, primary screen, biochemical, fluorescence polarization. purified GLD-1 + fluorescein TGE RNA. AID 2280, 2010. 0.44% of 320,000 active. inhibition, % at 5.96 µM. Female germline-specific tumor suppressor gld-1 (Caenorhabditis elegans), Q17339;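 active means percent inhibition above a per-plate cutoff, the plate mean of test compounds plus 3 SD, cut at about 30% in these data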;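 further: 0% = DMSO wells with GLD-1 and probe and 100% = wells lacking GLD-1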
* marks the source's active call; other numbers are inactive results; ? = inconclusive; . = no result given. Most compounds without a hit are left out; they make up all but 1.3% or so of the library.

SMILES	MEX-5 binding	EBV gp42 block	Bcl-xL primary	MCL1 BIM primary	GLD-1 RNA inh
CCOc1ccccc1NC(C)C(=O)NC(=O)NC1CCCCC1 (centres undefined)	.	.	4	4	3
CNC(=O)c1ccsc1NC(=O)CS(=O)(=O)c1ccccc1	1	.	4	-2	6
CC(C)N1CC=C2C(C#N)=C(N)C(C#N)(C#N)C(c3ccccc3)C2C1 (centres undefined)	?	72*	117*	128*	93*
CCCc1c(C(=O)N/N=C/c2cccnc2)nnn1-c1nonc1N	1	.	6	6	0
c1ccc2c(c1)nc(NCC1CCCO1)c1nnnn12 (centres undefined)	4	27	40*	27	11
CC(C)(C)N(Cc1ccccc1)C(=O)COC(=O)CN1C(=O)NC2(CCCC2)C1=O	-3	.	3	4	6
CCCCOC(=O)CSc1nc(N)c(C#N)c(-c2ccc(OCC)cc2)c1C#N	-3	-3	0	2	1
C=Cc1c(C)c2cc3[nH]c(cc4nc(cc5nc(cc1[nH]2)C(C)=C5CCC(=O)O)C(CCC(=O)O)=C4C)c(C)c3C=C	-42*	.	29	83*	19
COc1ccc2oc(C(=O)N(Cc3ccco3)Cc3cccs3)c(C)c2c1	3	.	-3	0	3
COc1ccc(S(=O)(=O)N2CCNCC2)cc1	-5	.	7	4	4
Cc1ccc(-c2nc(C=Nc3ccccc3)c(O)o2)cc1	-10	-7	-8	-9	-10
O=C(CSc1ncccn1)N/N=C/c1cccc(OC2CSC2)c1	-2	-3	1	6	1
O=C(ONc1ccc(N=NC(=O)c2ccccc2O)cc1)c1ccccc1	-1	89*	12	23	8
O=C(/C=C/c1ccc(Cl)c([N+](=O)[O-])c1)Nc1ccc(NC(=O)c2ccco2)cc1	-1	4	.	.	.
CCOC(=O)C1Nc2c(F)cc(C)cc2C2C=CCC12 (centres undefined)	-4	.	14	36	-6
CC1(OC(=O)C2CCCC2)C(=O)C=C2C=C3CCCCN3C=C2C1=O (centres undefined)	-8	-12	32*	47*	18
Cc1cc2oc(=O)cc(CN3CCOCC3)c2cc1C(C)C	1	.	2	3	1
CC(=O)Oc1ccc2nc(/C=C/c3ccccc3)oc(=O)c2c1	2	.	7	-4	9
Cc1ccc(-c2cc(-c3ccc(F)cc3)c(C#N)c(N)n2)o1	0	-13	23	31	21
COCCN1CCC(CNCc2c(C(=O)N3CCCCC3)nc3c(C)cccn23)C1 (centres undefined)	-49*	6	24	18	17
CC1(C)C(=O)NCCN1C(=O)CC1C(=O)NCCN1Cc1cccc(C(F)(F)F)c1 (centres undefined)	-4	.	22	27	17
CCOc1ccc(C2c3cc(OC)c(OC)cc3CC(=O)N2c2ccc(OC)cc2)cc1 (centres undefined)	3	-6	-3	-1	3
COc1ccc(/C=C/c2cccc[n+]2C)c(O)c1	17	.	-8	-9	-52
CCCn1c(N)c(NCCN2CCOCC2)c(=O)[nH]c1=O	-31*	25	33*	25	28
CCOc1cc(N2CCOCC2)c(OCC)cc1NC(C)C(=O)N1CCN(CC)CC1 (centres undefined)	-28*	-22	.	.	.
SMILES	MEX-5 binding	EBV gp42 block	Bcl-xL primary	MCL1 BIM primary	GLD-1 RNA inh
CC(NC(=O)Nc1ccc([N+](=O)[O-])cc1)C(c1cccs1)N1CCCC1 (centres undefined)	-2	-13	52*	2	4
CN(C)S(=O)(=O)c1cccc(NC(=S)N/N=C/c2ccc(O)c(O)c2O)c1	-48*	-6	.	.	.
c1coc(-c2cc(C3CCNCC3)[nH]n2)c1	1	-17	2	6	9
COC(=O)C1C(O)C(C)C(O)C(C)(O)/C=C\C=C(/C)C(=O)Nc2c(C)c(OC(C)=O)c3c(c2O)C(=O)C(C)=C2OCOC(=C23)/C(C)=C/C(C)(O)C(O)C(C)C1O (centres undefined)	-5	-3	50*	-1	7
COc1ccc(C(=O)COC(=O)CCCC(=O)NC2CCCCC2)cc1	0	.	7	4	-1
c1ccc(CN2CCN(C3=Nc4cccc5cccc3c45)CC2)cc1	-7	13	.	.	.
CC(=O)c1ccc2cccc3c2c1N=CN3C	-6	16	33*	28	13
O=c1[nH]cnc2sc3c(c12)CCN(Cc1ccccc1)C3	11	-1	33*	35	10

Compound activity deposited in PubChem BioAssay by several laboratories.
